From PubChem BioAssay (Tox21) come the findings set out here.

A short description of assay [1]: qHTS assay to identify small molecule antagonists of the sonic hedgehog signaling (Shh) pathway (AID 1259369). Further: nearly all actives have a fitted effect of over 45% in size. Further: potency means the concentration at half of the fitted maximal effect. Conditions: NIH/3T3 Gli1-Luc reporter, Shh antagonist, luminescence 24 h; series mostly up to 92.4 µM. A digest of the protocol:
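Gli1 transcriptional reporter (firefly Luc) in NIH/3T3 background, conditioned-medium activated. 24hr exposure, luminescence endpoint.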

Assay [2] can be described thus: qHTS assay to identify small molecule agonists of the androgen receptor (AR) signaling pathway in the presence of an antagonist - cell viability counter screen (AID 1259379; active means well fitted curve in the direction sought with a large enough effect in the repeat runs; an effect the other way counts as inactive or inconclusive; further: nearly all actives have a fitted effect of over 25% in size; further: potency means the concentration at half of the fitted maximal effect). Conditions: MDA-kb2 viability, CellTiter-Fluor, 16 h; series mostly up to 92.4 µM. A digest of the protocol: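 Counter screen for cell viability run in parallel with the AR agonist-mode luciferase assay. MDA-kb2 cells were co-treated with nilutamide (3.0uM final) and compounds, then incubated 16 hr at 37C, and CellTiter-Fluor fluorescence was measured.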
Background: In qHTS, concentration-response curves come from the screen itself.

The nature of assay [3]: qHTS assay to identify small molecule agonists of the estrogen receptor beta (ER-beta) signaling pathway - cell viability counter screen (AID 1259380; active means well fitted curve in the direction sought with a large enough effect in the repeat runs; an effect the other way counts as inactive or inconclusive; further: nearly all actives have a fitted effect of over 30% in size; further: potency means the concentration at half of the fitted maximal effect). The following applies: ER-beta-bla HEK293T viability, CellTiter-Glo luminescence, 16 h; series mostly up to 92.4 µM. A digest of the protocol:
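In this qHTS counter screen, HEK293T cells carrying an ER-beta/UAS beta-lactamase reporter, grown in 2% charcoal-stripped FBS, received compound for 16 hr; ATP-based CellTiter-Glo luminescence was then read after 30 min at room temperature.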

The nature of assay [4]: qHTS assay to identify small molecule antagonists of the estrogen receptor beta (ER-beta) signaling pathway - cell viability counter screen (AID 1259382; active means well fitted curve in the direction sought with a large enough effect in the repeat runs; an effect the other way counts as inactive or inconclusive; further: nearly all actives have a fitted effect of over 55% in size). Conditions: ER-beta-UAS-bla HEK293T viability, CellTiter-Glo luminescence, 16 h; series mostly up to 92.4 µM. A digest of the protocol: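 HEK293T ER-beta-UAS-bla, 2% charcoal-stripped FBS; compounds + 1nM E2 16 hr 37C; CellTiter-Glo luminescence, 30 min RT.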

Assay [5] can be described thus: qHTS assay to identify small molecule agonists or antagonists of the thyroid stimulating hormone receptor (TSHR) signaling pathway - wild type cell line counter screen (AID 1259384). Conditions: HEK293 wild type, cAMP HTRF counter-screen; series mostly up to 92.4 µM. A digest of the protocol: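 Counter screen in untransfected Hek293: compounds (15-point titration, triplicate) plus phosphodiesterase inhibitor Ro20-1724 added after 18 h plating; 30 min RT. Intracellular cAMP via competitive d2/cryptate immunoassay, 1 h incubation.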

Assay [6] addresses Thyrotropin receptor (Homo sapiens) (UniProt P16473). In words: qHTS assay to identify small molecule antagonists of the thyroid stimulating hormone receptor (TSHR) signaling pathway (AID 1259385). Further: nearly all actives have a fitted effect of over 20% in size. Further: potency means the concentration at half of the fitted maximal effect. The following applies: TSHR-HEK293 cAMP HTRF, TSH-stimulated antagonist mode; series mostly up to 92.4 µM. A digest of the protocol: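 Antagonist mode: compound-treated TSHR-expressing HEK293 cells were stimulated with 1.5 ng/mL TSH (final) in presence of Ro20-1724 for 30 min at RT. HTRF cAMP detection after 1 h; each compound tested at 15 concentrations, triplicate.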

The target of assay [7] is Androgen receptor (Homo sapiens) (UniProt P10275). In words: qHTS assay to identify small molecule agonists of the androgen receptor (AR) signaling pathway in the presence of an antagonist (AID 1259381). Further: nearly all actives have a fitted effect of over 15% in size. Conditions: MDA-kb2 MMTV-luciferase, AR agonist + nilutamide, 16 h; series mostly up to 92.4 µM. A digest of the protocol:
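AR antagonist background: nilutamide 3.0uM final. Cell line: MDA-kb2, MMTV-driven luciferase, responsive to both AR and GR. Exposure 16hr, 37C, no CO2; ONE-Glo luminescence.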

The target of assay [8] is Estrogen receptor (Homo sapiens) (UniProt P03372). Nature of the assay: qHTS assay to identify small molecule agonists of the estrogen receptor alpha (ER-alpha) signaling pathway in the presence of an antagonist (AID 1259383). Further: nearly all actives have a fitted effect of over 15% in size. Further: potency means the concentration at half of the fitted maximal effect. On activation: top concentration of the series differs between compounds. The following applies: VM7Luc4E2 cells, ERE-luciferase, +ICI-182,780, 22 h; series mostly up to 92.4 µM. A digest of the protocol: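 ER-alpha agonism measured under antagonist challenge: 10.0nM ICI-182,780 (final) plus compound, 15 concentrations, 22hr, VM7Luc4E2 ERE-luciferase cells. Read by luminescence.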
Sequence of Estrogen receptor (Homo sapiens) (P03372 whole entry, looked up): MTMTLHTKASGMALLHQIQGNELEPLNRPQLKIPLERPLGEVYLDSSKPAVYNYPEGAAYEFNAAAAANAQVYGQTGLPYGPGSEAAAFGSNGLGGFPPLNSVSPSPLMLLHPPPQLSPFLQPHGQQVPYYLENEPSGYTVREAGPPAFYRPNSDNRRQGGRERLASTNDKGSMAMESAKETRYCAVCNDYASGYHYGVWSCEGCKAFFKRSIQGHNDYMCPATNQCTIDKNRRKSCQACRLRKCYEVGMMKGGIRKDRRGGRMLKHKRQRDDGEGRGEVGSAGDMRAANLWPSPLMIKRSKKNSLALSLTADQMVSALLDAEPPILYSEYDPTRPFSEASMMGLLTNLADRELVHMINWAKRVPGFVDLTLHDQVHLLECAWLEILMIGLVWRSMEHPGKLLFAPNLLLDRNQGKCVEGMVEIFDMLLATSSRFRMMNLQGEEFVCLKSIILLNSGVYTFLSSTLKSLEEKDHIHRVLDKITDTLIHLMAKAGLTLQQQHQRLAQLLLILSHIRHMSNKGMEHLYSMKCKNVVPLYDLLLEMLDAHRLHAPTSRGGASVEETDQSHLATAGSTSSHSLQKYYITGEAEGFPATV

The target of assay [9] is Estrogen receptor beta (Homo sapiens) (UniProt Q92731). Nature of the assay: qHTS assay to identify small molecule agonists of the estrogen receptor beta (ER-beta) signaling pathway (AID 1259377; active means well fitted activation curve with a large enough effect in the signal ratio in the repeat runs, not every such curve was filed as active; the % refers to the signal ratio). The following applies: ER-beta-UAS-bla HEK293T, beta-lactamase FRET ratio, 16 h; series mostly up to 92.4 µM. A digest of the protocol: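 qHTS in ER-beta-UAS-bla HEK293T cells: 6 hr settling, then 16 hr compound at 37C, then LiveBLAzer substrate 2 h at RT before fluorescence reading.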
Sequence of Estrogen receptor beta (Homo sapiens) (Q92731 whole entry, looked up): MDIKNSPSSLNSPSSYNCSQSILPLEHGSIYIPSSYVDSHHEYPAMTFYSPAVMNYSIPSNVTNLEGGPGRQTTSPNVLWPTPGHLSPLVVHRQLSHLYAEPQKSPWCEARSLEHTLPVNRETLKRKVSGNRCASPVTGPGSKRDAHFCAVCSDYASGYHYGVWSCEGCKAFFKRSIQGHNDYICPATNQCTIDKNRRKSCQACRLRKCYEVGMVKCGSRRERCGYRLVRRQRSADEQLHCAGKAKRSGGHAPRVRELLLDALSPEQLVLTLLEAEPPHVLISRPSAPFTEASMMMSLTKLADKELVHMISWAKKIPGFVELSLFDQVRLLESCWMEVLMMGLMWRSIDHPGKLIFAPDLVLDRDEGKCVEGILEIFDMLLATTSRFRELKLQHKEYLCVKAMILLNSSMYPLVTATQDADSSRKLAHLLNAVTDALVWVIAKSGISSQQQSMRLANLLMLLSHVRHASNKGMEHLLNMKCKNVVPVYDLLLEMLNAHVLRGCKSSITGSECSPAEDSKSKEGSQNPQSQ

Assay [10] has the same target. In words: qHTS assay to identify small molecule antagonists of the estrogen receptor beta (ER-beta) signaling pathway (AID 1259378; active means well fitted inhibition curve with a large enough effect in the signal ratio in the repeat runs, not every such curve was filed as active; the % refers to the signal ratio; further: potency means the concentration at half of the fitted maximal effect). Conditions: ER-beta-UAS-bla HEK293T, beta-lactamase FRET ratio, 16 h; series mostly up to 92.4 µM. A digest of the protocol: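 Antagonist mode: compounds added to beta-lactamase reporter HEK293T ER-beta-UAS cells stimulated with E2 (1nM final), 16 hr at 37C. LiveBLAzer B/G FRET substrate, 2 hours room temperature, fluorescence read-out.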

Where “and” joins values, the source holds several entries; their conditions need not be identical. Equal values may be shown once. Unmarked numbers belong to inactive results. Results filed as inconclusive are left out. Calls of active or inactive are those of the source. Unless noted, the call rests on the fitted dose curve.

Sequence of Thyrotropin receptor (Homo sapiens) (P16473 whole entry, looked up): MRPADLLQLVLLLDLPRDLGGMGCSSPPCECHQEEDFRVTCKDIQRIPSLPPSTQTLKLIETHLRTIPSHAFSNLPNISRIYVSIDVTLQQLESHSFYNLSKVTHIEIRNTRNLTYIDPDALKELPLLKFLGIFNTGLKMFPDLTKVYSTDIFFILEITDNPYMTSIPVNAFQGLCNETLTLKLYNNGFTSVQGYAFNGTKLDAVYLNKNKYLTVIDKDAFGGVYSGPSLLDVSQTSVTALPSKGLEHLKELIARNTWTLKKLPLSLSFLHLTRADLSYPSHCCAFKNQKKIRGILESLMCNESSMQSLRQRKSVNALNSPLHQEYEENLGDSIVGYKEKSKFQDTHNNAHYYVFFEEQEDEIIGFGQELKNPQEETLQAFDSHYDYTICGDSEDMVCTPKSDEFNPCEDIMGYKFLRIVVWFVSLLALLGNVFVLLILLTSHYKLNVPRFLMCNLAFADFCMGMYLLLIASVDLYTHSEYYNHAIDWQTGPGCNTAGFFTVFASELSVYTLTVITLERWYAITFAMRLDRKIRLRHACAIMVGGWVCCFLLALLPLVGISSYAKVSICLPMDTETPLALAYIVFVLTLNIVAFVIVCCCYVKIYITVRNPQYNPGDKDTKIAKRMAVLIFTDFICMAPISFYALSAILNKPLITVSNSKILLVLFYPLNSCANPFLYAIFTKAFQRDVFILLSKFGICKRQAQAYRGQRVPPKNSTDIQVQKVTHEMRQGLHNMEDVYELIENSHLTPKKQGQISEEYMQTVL
Sequence of Androgen receptor (Homo sapiens) (P10275 whole entry, looked up): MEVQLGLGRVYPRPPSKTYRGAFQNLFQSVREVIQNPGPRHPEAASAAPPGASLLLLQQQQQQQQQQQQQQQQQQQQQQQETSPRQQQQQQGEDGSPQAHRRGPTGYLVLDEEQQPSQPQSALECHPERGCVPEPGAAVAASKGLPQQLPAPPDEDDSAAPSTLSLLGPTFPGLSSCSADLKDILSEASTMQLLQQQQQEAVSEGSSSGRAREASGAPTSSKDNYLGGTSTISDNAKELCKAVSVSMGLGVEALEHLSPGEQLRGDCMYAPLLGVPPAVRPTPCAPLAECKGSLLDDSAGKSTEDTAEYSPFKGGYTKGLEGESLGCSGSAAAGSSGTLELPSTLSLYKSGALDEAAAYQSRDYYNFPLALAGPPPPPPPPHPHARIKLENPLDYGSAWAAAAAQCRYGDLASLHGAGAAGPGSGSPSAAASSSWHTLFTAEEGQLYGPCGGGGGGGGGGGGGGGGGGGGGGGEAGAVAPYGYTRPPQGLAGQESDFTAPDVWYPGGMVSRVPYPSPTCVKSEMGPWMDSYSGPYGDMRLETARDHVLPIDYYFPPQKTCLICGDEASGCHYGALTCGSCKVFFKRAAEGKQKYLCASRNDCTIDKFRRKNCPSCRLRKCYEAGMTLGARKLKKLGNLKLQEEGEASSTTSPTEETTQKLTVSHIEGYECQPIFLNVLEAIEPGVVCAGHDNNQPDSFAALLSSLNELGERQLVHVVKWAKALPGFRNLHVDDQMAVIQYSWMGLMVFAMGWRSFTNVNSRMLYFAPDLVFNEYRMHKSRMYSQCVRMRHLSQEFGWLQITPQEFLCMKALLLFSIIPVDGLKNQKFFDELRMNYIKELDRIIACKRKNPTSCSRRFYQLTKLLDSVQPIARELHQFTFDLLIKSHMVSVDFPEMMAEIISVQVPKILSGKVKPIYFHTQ

With `CN(C)CCc1c[nH]c2ccccc12`, the Potency entry in assay [1], in [2], in assay [3], in [4], in [5] and in assay [6] was “inactive” each time.

On to `CN`, for which the Potency result in [1], in assay [2], in assay [3], in assay [4], in [5] and in [6] was “inactive” throughout.

For the compound `O=c1[nH]c(Cl)c(Cl)cc1Cl`, the Potency result in [1], in [2], in [7], in [5] and in assay [6] was “inactive” in each case.

With `ClC1(Cl)C2(Cl)C3(Cl)C4(Cl)C(Cl)(Cl)C5(Cl)C3(Cl)C1(Cl)C5(Cl)C24Cl` (configuration not stated), the Potency entry in assay [1], in assay [2], in assay [7], in [4], in [8] and in assay [5] was “inactive” in each case. In assay [6], the Potency result was “inactive”.

For `CCOP(=O)(Sc1ccccc1)Sc1ccccc1`, the Potency result in [1], in assay [2], in assay [4], in assay [8], in [5] and in assay [6] was “inactive” each time.

For the compound `[Cl-].[Cl-].[Cl-].[Yb+3]`, the Potency result in [1], in assay [2] and in [4] was “inactive” each time.

Take `c1ccc2c(c1)cc1ccc3cccc4ccc2c1c34`: the Potency result in assay [1], in [3], in assay [4], in assay [5] and in assay [6] was “inactive” each time.

As to `CCOP(=S)(OCC)SC(CCl)N1C(=O)c2ccccc2C1=O` (configuration not stated), the Potency result in assay [9], in assay [2], in assay [3], in assay [7], in assay [4] and in [5] was “inactive” throughout. Besides, in assay [10], the Potency was 30.6 µM (active).

For `CN1CCc2cc(Cl)c(O)cc2[C@H]2c3ccccc3CC[C@@H]21`, the Potency result in assay [1], in assay [4], in assay [8], in assay [5] and in assay [6] was “inactive” in each case. Besides, the Potency in [3] is 15 µM (active).

Consider `CCO/N=C(\CC)C1=C(O)CC(c2c(C)cc(C)cc2C)CC1=O` (configuration not stated), for which, in assay [1], the Potency is 5.45 µM (active). In addition, the Potency result in assay [2], in [7], in assay [4] and in assay [8] was “inactive” in each case.

`CCCCCON=O`: the Potency result in [9], in assay [10], in assay [2], in [3], in [4] and in assay [5] was “inactive” throughout. The Potency result in [6] is “inactive”.

For `CCNS(=O)(=O)C(F)(F)C(F)(F)C(F)(F)C(F)(F)C(F)(F)C(F)(F)C(F)(F)C(F)(F)F`, the Potency in assay [1] is 32.9 µM (active); in assay [3], 23.3 µM (active). Moreover, the Potency entry in assay [7], in assay [4], in [5] and in assay [6] was “inactive” throughout.

For `CNC(C)(C)Cc1ccccc1`, the Potency result in [1], in assay [2], in assay [4], in assay [5] and in assay [6] was “inactive” each time.

Consider `Cc1cc2c3c(c1)C(c1ccccc1)=N[C@@H](NC(=O)c1ccncc1)C(=O)N3CC2`, for which the Potency result in assay [9], in assay [10], in assay [2], in assay [3], in assay [4] and in assay [8] was “inactive” each time. For the same compound, the Potency entry in [5] and in assay [6] was “inactive” each time.

`COP(=O)(OC)O/C(=C\Cl)c1cc(Cl)c(Cl)cc1Cl`: the Potency result in assay [1], in assay [7], in [4], in assay [8] and in assay [5] was “inactive” in each case.

For the compound `Cc1c([N+](=O)[O-])c(C)c([N+](=O)[O-])c(C(C)(C)C)c1[N+](=O)[O-]`, the Potency result in assay [1], in [2], in [8], in assay [5] and in assay [6] was “inactive” in each case. Further, the Potency in assay [3] was 27.3 µM (active).

On to `COc1ccc2[nH]cc(CCN(C(C)C)C(C)C)c2c1`, for which the Potency entry in [1], in assay [2], in [5] and in assay [6] was “inactive” throughout.

For the compound `CCCCON=O`, the Potency result in assay [1], in assay [2], in assay [3], in assay [4], in assay [5] and in [6] was “inactive” throughout.

Regarding `CNC(=O)O/N=C(\C)C(C)S(C)(=O)=O` (configuration not stated), the Potency in assay [1] was 282 µM (active). Also, the Potency result in assay [2], in assay [3], in assay [4], in [5] and in assay [6] was “inactive” each time.

Take `c1csc(-c2ccc(-c3cccs3)s2)c1`: the Potency result in [1], in assay [2], in [3], in assay [4], in [5] and in [6] was “inactive” each time.

On to `CCCCC(CC)COC(=O)c1ccccc1C(=O)OCC(CC)CCCC` (configuration not stated), for which the Potency entry in assay [1], in assay [2], in [4], in assay [5] and in assay [6] was “inactive” throughout. In addition, the Potency in assay [8] was 27.3 µM (active).

Turning to `CC1=C2C[C@H]3[C@@H](CC=C4C[C@@H](O)CC[C@@]43C)[C@@H]2CC[C@]12O[C@@H]1C[C@H](C)CN[C@H]1[C@H]2C`, the Potency was 0.266 µM (active) in assay [1] and 26.6 µM (active) in [2]. For the same compound, the Potency result in assay [7], in [4], in assay [8], in [5] and in assay [6] was “inactive” throughout.

Regarding `CCOP(=S)(OCC)Oc1cc(C)nc(N(CC)CC)n1`, the Potency result in assay [9], in assay [10], in assay [2], in assay [3], in [7] and in assay [4] was “inactive” throughout. The Potency result in [8] and in assay [5] was “inactive” each time. For the same compound, in assay [6], the Potency was 30.6 µM (active).

`O=S(=O)(NS(=O)(=O)C(F)(F)F)C(F)(F)F`: the Potency is 2.43 µM (active) in [1] and 19.3 µM (active) in [2]. The Potency result in assay [4] was “inactive”.

Take `Clc1ccc(C(c2ccc(Cl)cc2)C(Cl)Cl)cc1`: the Potency in assay [1] was 34.4 µM (active); in [3] it was 54.5 µM (active); in assay [6] it was 62.1 µM (active) and 61.1 µM (active). Further, the Potency result in assay [2], in [8] and in [5] was “inactive” throughout.

As to `CN1C(=O)[C@@H](NC(=O)c2cc3ccccc3[nH]2)N=C(c2ccccc2)c2ccccc21`, the Potency entry in [1], in [2], in assay [3], in [4], in [5] and in [6] was “inactive” throughout.

For `COP(=S)(OC)Oc1nc(Cl)c(Cl)cc1Cl`, the Potency entry in assay [1], in assay [2], in assay [8], in assay [5] and in assay [6] was “inactive” in each case.
